ELG1 genotoxic: induces genotoxicity in HEK293T cells with luciferase-tagged ELG1 | HEK293T ELG1-luciferase reporter, luminescence, 16 h | Potency, µM (titrated, usually from 46 µM), without a hit: at the top dose activity change, positive = activation, usual class: activators | hit rate 1.3% among 330,000 | AID 504466; note: % of control where 0% means no effect; nearly all actives have a fitted effect of over 60% in size
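Luminescence read-out: rising ELG1-luciferase signal, reflecting elevated ELG1 protein under genetic stress, flags genotoxic compounds. Cells were treated for 16 hr at 37 °C before ONE-Glo detection.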
FLuc counter: firefly luciferase modulation, counter-screen for miR-21 project | P08659 | purified FLuc, Km substrates, luminescence inhibition | Potency, µM (top dose mostly 57.5 µM), inactives show at the highest dose activity change, negative = inhibition, hits mostly inhibitors | hit rate 6.9% among 360,000;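 note: plate controls were vehicle for no effect and reference inhibitor for full effect; nearly all actives have a fitted effect of over 55% in size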
Target sequence (P08659 whole entry, looked up): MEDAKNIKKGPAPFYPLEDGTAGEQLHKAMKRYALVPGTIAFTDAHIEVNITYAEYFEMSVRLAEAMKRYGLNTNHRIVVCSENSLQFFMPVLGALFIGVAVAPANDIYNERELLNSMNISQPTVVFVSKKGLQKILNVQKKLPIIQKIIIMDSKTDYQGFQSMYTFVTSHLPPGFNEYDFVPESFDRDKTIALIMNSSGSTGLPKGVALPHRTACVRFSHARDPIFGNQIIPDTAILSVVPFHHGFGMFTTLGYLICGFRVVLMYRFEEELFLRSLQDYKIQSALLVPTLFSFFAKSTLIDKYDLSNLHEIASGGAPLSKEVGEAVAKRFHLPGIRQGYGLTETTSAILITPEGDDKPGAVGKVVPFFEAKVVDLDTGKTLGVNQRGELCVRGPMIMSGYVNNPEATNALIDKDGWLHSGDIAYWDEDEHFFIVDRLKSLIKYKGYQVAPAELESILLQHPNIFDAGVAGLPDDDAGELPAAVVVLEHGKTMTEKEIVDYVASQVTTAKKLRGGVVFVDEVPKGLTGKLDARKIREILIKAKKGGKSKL
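Purified P. pyralis luciferase (10nM final) with 10uM D-luciferin and 10uM ATP (Km levels) in 50mM Tris acetate pH 7.5, 10mM Mg acetate, 0.01% Tween-20, 0.05% BSA; qHTS 6-point titration, ~60 µM downward; luminescence read.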
Rab9 prom act: activates the Rab9 promoter. Huh7 Rab9 promoter-luciferase reporter, luminescence, 24 h. hit rate 2.8% among 320,000. AID 485297. Potency, µM (doses to about 9.22 µM), for the others: at the highest dose activation, negative = inhibition, usual class: activators; note: % of control where 0% means no effect; nearly all actives have a fitted effect of over 60% in size
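Rab9 promoter-driven luciferase in stably transfected Huh7 cells; 1500 cells/well rested 2 h, exposed to compound in DMSO for 24 h at 37 °C, 5% CO2. Luminescence read 10 min after adding luciferase reagent at ambient temperature.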
SMN2 splice up: enhancers of SMN2 splice variant expression; AID 1458; Potency, µM (highest dose often 46.1 µM), for inactives: at the highest dose activity change, positive = activation, actives largely listed as activators; hit rate 2.8% among 210,000; HEK293 SMN2-luciferase splicing reporter, luminescence, 30-36 h; note: % of control where 0% means no effect; nearly all actives have a fitted effect of over 55% in size
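qHTS luciferase splicing reporter: luminescence rises when SMN2 exon 7 is included in transfected HEK293 cells. Compound exposure lasted 30-36 h at 37C, with 4.5 mM final sodium butyrate as control, followed by a ONE-Glo read.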
NPC1 prom act: NPC1 promoter activation; hit rate 2.4% among 320,000; Huh7 NPC1 promoter luciferase reporter, 24 h; Potency, µM (highest dose often 9.22 µM), for inactives: top-dose activation, hits mostly activators; AID 485313; note: % of control where 0% means no effect; nearly all actives have a fitted effect of over 60% in size
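In 1536-well qHTS, Huh7 cells harboring an NPC1 promoter–luciferase construct received compound for 24 h; activation was quantified by luminescence following luciferase reagent addition.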
Luc counter: blocks Kinase-Glo luciferase, a counter-screen artifact. Q27757. Kinase-Glo luciferase, ATP luminescence, 8 min. Potency, µM (series often up to 38.3 µM), for inactives: at the top dose activity change, negative = inhibition, actives largely listed as inhibitors. hit rate 0.28% among 200,000. AID 1379; note: % is set by controls: 0 for no effect and ±100 for the full control effect; nearly all actives have a fitted effect of over 60% in size
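Compound is pinned into ATP-containing buffer (10 uM ATP, imidazole pH 7.2, 7 mM MgCl2). Kinase-Glo luciferase reagent is then added. Light output is recorded following an 8-min room-temperature incubation.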
The depositor's hits bear a star; ? = inconclusive; . = not tested or not shown; [ ] = another dose, or the depositor's remark. Sampled rows, rich in hits. Any-hit rate of the full collection: about 7.5%. Calls come from the whole dose curve; as a rule, active = well fitted curve in the direction sought with a large enough effect; inconclusive = small, poorly fitted or top-dose-only effect, or another doubt; inactive = no such curve, though single readings can be large; an effect the other way counts as inactive or inconclusive. Potency is the fitted concentration of half-maximal effect.

SMILES	ELG1 genotoxic	FLuc counter	Rab9 prom act	SMN2 splice up	NPC1 prom act	Luc counter
COc1ccc2c(C(=O)c3ccc(C)cc3)n(Cc3ccc(C(N)=O)cc3)[n+]([O-])c2c1	?	13.5µM*	?	.	?	.
COc1ccc(CNC(=O)CN2C(=O)CCSc3ccc(S(=O)(=O)N4CCCC4)cc32)cc1	-2.4%	-1.5%	-3.5%	.	-0.3%	.
COc1ccccc1/C=N/Nc1nncc2ccccc12	?	9.53µM*	3.55µM*	10µM*	?	-20.7%
O=S(=O)(c1cccc(-c2csc(-c3cccnc3)n2)c1)N1CCOCC1	-1.0%	-1.8%	?	.	-1.1%	.
COc1ccc(NC(=O)N2CCCC3(CCN(C(=O)c4cnccn4)CC3)C2)cc1	.	.	.	5.7%	.	-2.7%
O=C(O)c1cccc(N2C(=O)C3C4C=CC(C4=C(c4ccccc4)c4ccccc4)C3C2=O)c1 (stereo not given)	-0.4%	-18.6%	-0.2%	-23.3%	-9.5%	1.8%
Cc1ccc(N2C(=O)[C@@H]3CSC(c4ccc(Cl)cc4)N3C2=O)cc1 (stereo not given in full)	.	-1.6%	.	-11.7%	.	.
CC1=C(C)CC(C(=O)NNC(=O)c2ccccc2)C(C(=O)O)C1 (stereo not given)	2.6%	-1.2%	0.3%	2.3%	6.1%	-1.1%
O=C(c1cc2ccccc2oc1=O)N(Cc1ccc(F)cc1)C1CCS(=O)(=O)C1 (stereo not given)	?	19µM*	3.16µM*	.	?	.
COc1ccc(C(=O)Nc2ccccc2C(=O)N/N=C/c2ccco2)cc1	?	0.477µM*	?	.	16.0%	2.82µM*
CC1=C(c2ccc(F)cc2)[N+](=O)C(C)(C)N1[O-]	-0.8%	26.9µM*	-2.1%	.	-4.7%	-1.0%
O=C(CCC(=O)Nc1ccc(F)cc1)N/N=C/c1ccncc1	-0.7%	-3.4%	1.0%	-8.3%	-0.8%	-0.8%
COc1cc(/C=C2/SC(=S)N(Cc3ccccc3)C2=O)ccc1O	?	26.9µM*	-2.3%	.	2.5%	.
C=CC1=C(C(=O)O)N2C(=O)C(NC(=O)/C(=N\O)c3csc(N)n3)C2SC1 (stereo not given)	.	.	.	2.6%	.	-2.8%
Cc1[nH]n(-c2ccccc2)c(=O)c1N=Nc1cccc(C(=O)O)c1	?	0.269µM*	1.12µM*	.	?	.
COc1ccc(C(=O)N2CCC[C@@]3(CCN(Cc4ccccc4OC)C3)C2)cc1	.	.	.	-0.7%	.	-4.1%
Clc1ccccc1Cn1c(/C=C/c2ccco2)nc2ccccc21	-1.2%	10.7µM*	2.4%	-0.2%	-2.4%	-5.7%
CC(C)C(=O)NCCc1nc2ccccc2n1C	0.4%	1.0%[2.3 µM]	0.4%	3.4%	-0.1%	1.5%
Cc1ccccc1Cn1c(SCc2ccc(C(=O)N3CCCCC3)cc2)nc2ccncc21	.	?	.	-64.1%	.	.
COc1cc(/C=C2\SC(=S)N(NC(=O)c3ccc(O)c(OC)c3)C2=O)ccc1O	21.9%	1.35µM*	-1.9%	.	-0.3%	.
CCCCSc1nnc2c(n1)[nH]c1ccccc12	?	?	1.26µM*	3.55µM*	?	0.4%
CNS(=O)(=O)c1ccc(NC(=O)Nc2cccc(F)c2)cc1	1.4%	19µM*	?	.	12.0%	1.6%
CC1CN(Cc2c(O)ccc3c(=O)c(-c4ccccc4Cl)coc23)CC(C)O1 (stereo not given)	-1.7%	2.6%	-0.9%	.	4.2%	.
CC1=CC(=C2C(=O)c3ccccc3C2=O)C=C(C)N1Cc1ccco1	17.8%	3.38µM*	1.58µM*	14.1µM*	2.24µM*	-6.3%
COc1ccc(/C=N/Nc2ncnc3sc4c(c23)CCCC4)cc1OC	0.1%	2.69µM*	7.8%	21.0%	11.3%	-2.2%
COc1ccc(-c2ccc(C(=O)O)c(=O)[nH]2)cc1	7.5%	-3.1%	23.9%	?	0.9%	0.1%
O=C(/C=C/c1ccco1)Nc1ccc(C(=O)N2CCOCC2)cc1	2.7%	?	2.6%	20.8%	9.6%	-4.1%
CCCCOC(=O)NC(NCC(O)c1ccccc1)(C(F)(F)F)C(F)(F)F (stereo not given)	-10.9%	1.2%	1.4%	-10.8%	-4.1%	6.5%
